# Only some compounds are listed: those with a hit (about 2.8% of all), similar ones and a draw of the others.
# PglD DTNB = blocks C. jejuni PglD acetyltransferase activity; 360,000 tested, 0.098% active; purified PglD enzyme, DTNB colorimetric CoA detection; inhibition, % at 12.5 µM; in the data active = inhibition above about 16%, passing the limit was not always enough
# dFosB act = mouse delta FosB homodimer activation; P13346; purified delta FosB, TAMRA-CDK5 oligo fluorescence polarization; percent of positive-control signal above neutral wells; activation, % at 25 µM; 340,000 tested, 0.99% active;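 active = mean activation above about 17%, with every replicate also reaching it, limit read from the data, passing the limit was not always enough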
# SIRT5 block = blocks human SIRT5 desuccinylation of peptide. Q9NXA8. 330,000 tested, 1.1% active. Purified SirT5, succinyl-peptide AMC, trypsin-coupled fluorescence. inhibition, % at 15 µM. AID 652115; in the data active = inhibition above about 15%
# Target sequence (Q9NXA8 whole entry, looked up): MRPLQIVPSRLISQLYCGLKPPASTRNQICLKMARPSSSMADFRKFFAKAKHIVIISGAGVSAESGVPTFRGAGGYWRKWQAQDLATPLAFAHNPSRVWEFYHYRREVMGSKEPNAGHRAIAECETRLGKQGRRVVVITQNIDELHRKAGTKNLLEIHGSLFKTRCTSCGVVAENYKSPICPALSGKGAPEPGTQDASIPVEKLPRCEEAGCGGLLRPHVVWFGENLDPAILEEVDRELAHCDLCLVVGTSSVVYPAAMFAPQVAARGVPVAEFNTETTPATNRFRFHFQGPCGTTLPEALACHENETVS
# PvdQ inh = blocks Pseudomonas aeruginosa PvdQ acylase activity | purified PvdQ acylase, fluorescence plate reader | inhibition, % at 10 µM | 340,000 tested, 0.063% active; in the data active = inhibition above about 30%, passing the limit was not always enough;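 note: 0% = vehicle neutral wells and 100% = reference inhibitor wells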
# FGF22 binding = binders of recombinant human FGF22 by thermal shift; activity (Tm shift, normalised), % at 9.99 µM; Q9HCT0; 340,000 tested, 1.5% active; SYPRO orange fluorescence; percent of sucrose octasulfate shift, DMSO zero; AID 651658;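 active = mean Tm shift, scaled 0 neutral to 100 positive control, at about 1.3% or above, every replicate too, limit read from the data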
# Target sequence (Q9HCT0 whole entry, looked up): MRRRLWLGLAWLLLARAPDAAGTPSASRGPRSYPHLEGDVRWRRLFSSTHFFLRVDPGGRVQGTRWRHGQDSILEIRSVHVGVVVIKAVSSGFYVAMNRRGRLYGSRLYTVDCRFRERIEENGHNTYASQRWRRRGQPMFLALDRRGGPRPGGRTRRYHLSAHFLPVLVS
# CDK5 inh = CDK5/p35 (human) kinase inhibition. inhibition, % at 10 µM. Recombinant CDK5/p35, ADP-Glo luminescence, 60 min. Q00535+Q15078. AID 488839. 330,000 tested, 0.01% active;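 active = highest replicate inhibition of at least 50% and at least 75% of replicates reaching 50%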;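 note: plate controls were DMSO neutral control for no effect and GW8510 at 10 µM for full effect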
# * hit, by the source's call; nt = no result given; ! = not active in a repeat.
SMILES,PglD DTNB,dFosB act,SIRT5 block,PvdQ inh,FGF22 binding,CDK5 inh
O=S(=O)(Nc1ncnc2scc(-c3ccc(F)cc3)c12)c1cc(F)ccc1F,nt,-5,-1,8,2.8*,0
O=C(C[C@@H]1CC[C@H]2[C@@H](COC[C@@H](O)CN2C(=O)c2cnccn2)O1)NCc1ccc(F)cc1,0,nt,2,nt,1,nt
C[n+]1c2cc(N)ccc2cc2ccc(N)cc21,-3,33*!,4,-1,0,2
C[C@H](CO)N1C[C@H](C)[C@@H](CN(C)Cc2ccc(Cl)c(Cl)c2)Oc2ccc(NS(=O)(=O)c3ccc(Cl)cc3)cc2CC1=O,-2,nt,25*,nt,0,nt
CCCNC(=O)C[C@@H]1CC[C@H]2[C@H](COc3ccc(NC(=O)c4cccc(F)c4)cc3C(=O)N2C)O1,-1,nt,-2,nt,0,nt
Cc1ccccc1-n1nnnc1SCC(=O)Nc1ccc(N2CCN(C)CC2)cc1,5,-1,-1,-14,0,-5
COc1ccc(C(=O)C2CCN(C(=S)NCCc3ccc(OC)c(OC)c3)CC2)cc1,nt,-12,-3,-18,0,1
CCNS(=O)(=O)c1ccc(CCC(=O)N2CCN(C(=O)OCC)CC2)cc1,-1,-1,15*,-17,0,0
CC1CCCN(CCOCCSc2ccccc2)C1 (stereo not drawn),nt,4,21*,9,0,0
CCC(=O)N(C)C[C@H]1Oc2cc(C#CC(C)C)ccc2S(=O)(=O)N([C@@H](C)CO)C[C@H]1C,0,nt,0,nt,0,nt
CN1C(=O)c2cc(NC(=O)c3ccc(Cl)cc3)ccc2OC[C@H]2O[C@@H](CC(=O)O)CC[C@@H]21,0,nt,-1,nt,0,nt
O=c1[nH]c(=S)[nH]c2c1C(c1ccc(Br)cc1)c1c([nH]c(=S)[nH]c1=O)O2,15,-13,67*,-9,0,nt
C[C@H](CO)N1C[C@H](C)[C@@H](CN(C)C(=O)Cc2ccccc2)OCc2ccccc2-c2c(n(C)c3ccccc23)C1=O,1,nt,18*,nt,0,nt
Cc1noc(C)c1S(=O)(=O)Nc1ccc2c(c1)CC(=O)N([C@@H](C)CO)C[C@@H](C)[C@H](CN(C)Cc1ccc(Cl)c(Cl)c1)O2,2,nt,4,nt,0,nt
C[C@@H]1CN([C@H](C)CO)S(=O)(=O)c2ccc(C#Cc3ccc(F)cc3)cc2O[C@@H]1CN(C)S(=O)(=O)c1ccc(F)cc1,-2,nt,30*,nt,0,nt
COc1ccc(NC(=O)N2CCCCN3[C@H](C2)[C@@H](c2ccc(C#Cc4ccccc4)cc2)[C@@H]3CO)cc1,-2,nt,16*,nt,0,nt
CCOc1[nH]n(-c2ccccc2)c(=O)c1C=Nc1ccc(C)cc1,nt,-1,18*,-3,0,-1
O=[N+]([O-])c1ccc(Cc2ccccn2)cc1,-2,-3,-2,-4,0,-2
Cc1cc(NC(=O)c2ccc3c(c2)OCCO3)ccc1NC(=O)c1cc2ccccc2o1,2,1,-3,-20,0,-13
COc1cc(-c2cc(=O)c3ccc(O)cc3o2)cc(OC)c1OC,-2,nt,nt,nt,0,nt
C[C@@H]1CN([C@H](C)CO)S(=O)(=O)c2ccc(-c3cccc(C#N)c3)cc2O[C@@H]1CN(C)Cc1cccc(F)c1,1,nt,-1,nt,0,nt
COc1cc(C(=O)N/N=C/c2ccc3c(c2)c2ccccc2n3C)ccc1O,2,0,-2,-5,0,-1
CO[C@H]1CC[C@@H]2CCOc3c(C#N)cccc3C(=O)N(C)C[C@H](C)C(=O)N(C)C[C@@H]1O2,1,nt,20*,nt,0,nt
O=C1/C(=C\c2cccc(O)c2O)SC(=S)N1Cc1ccccc1,-1,-4,2,-13,0,7
COc1ccc(NC(=O)Nc2ccc3c(c2)C(=O)N([C@H](C)CO)C[C@@H](C)[C@@H](CN(C)S(C)(=O)=O)O3)cc1,0,nt,2,nt,1,nt
SMILES,PglD DTNB,dFosB act,SIRT5 block,PvdQ inh,FGF22 binding,CDK5 inh
CC(=O)Nc1cccc(-c2ccnc3c2CC(C(=O)NCc2ccc(F)c(F)c2)O3)c1 (stereo not drawn),1,nt,15*,nt,0,nt
COc1ccc(C(=O)N2CCOC2CNC(=O)C(=O)NCc2ccc3c(c2)OCO3)cc1 (stereo not drawn),nt,0,-2,-13,0,0
Cc1ccc(S(=O)(=O)N[C@@H]2CC[C@H](CCn3cc(C4CCCCC4)nn3)O[C@H]2CO)cc1,-1,nt,11,nt,0,nt
COc1ccc(C#Cc2ccc3c(c2)O[C@H](CN(C)S(=O)(=O)c2ccccc2F)[C@H](C)CN([C@H](C)CO)S3(=O)=O)cc1,8,nt,16*!,nt,0,nt
CCOC(=O)C1=C[C@@H](c2ccccc2)N(S(=O)(=O)c2ccc(C)cc2)[C@H]1c1ccccc1Cl,-2,nt,23*,nt,0,nt
C[C@@H]1CN([C@H](C)CO)C(=O)c2cc(NC(=O)c3ccncc3)ccc2O[C@@H]1CN(C)Cc1ccc(C(=O)O)cc1,7,nt,3,nt,0,nt
Cc1nc2cc(C(F)(F)F)ccc2n1CCNc1nc(-c2ccc(F)cc2)cs1,-5,-2,0,-5,0,-1
CCOC(=O)c1ccc(NC(=O)c2cc3c(s2)CCC3)cc1,nt,-2,-4,-13,45*,0
C[C@H]1CN([C@@H](C)CO)C(=O)c2cc(-c3cncnc3)cnc2O[C@H]1CN(C)Cc1ccc(Oc2ccccc2)cc1,-1,nt,-4,nt,0,nt
CN1CCN(CC(=O)Nc2nc3ccccc3s2)CC1,4,-2,21*,-22,0,1
CC[C@]12c3[nH]c4ccccc4c3CCN1C(=O)C(CC(=O)NC/C=C(\C)CCC=C(C)C)C[C@@H]2C(=O)N1CCN(C(=O)c2ccco2)CC1 (stereo partly drawn),-6,-17,16*,-10,0,-1
O=C(O)c1ccccc1N/N=C/c1cc(Br)cc(Br)c1O,-3,-10,-4,7,44*,-2
C[C@@H]1CN([C@H](C)CO)C(=O)c2cccc(NC(=O)Nc3ccc4c(c3)OCO4)c2O[C@H]1CN(C)S(=O)(=O)c1cn(C)cn1,0,nt,1,nt,1,nt
COc1ccc2c3c(n(C)c2c1)[C@@H](CO)N(Cc1cccc(Cl)c1)CC31CN(C(C)=O)C1,nt,nt,nt,nt,0,nt
COCC(=O)Nc1ccc2c(c1)[C@@H]1C[C@H](CC(=O)NCc3ccccc3F)O[C@H](CO)[C@@H]1O2,2,nt,-2,nt,0,nt
COc1cccc(S(=O)(=O)N(C)C[C@@H]2Oc3cc(C4=CCCC4)ccc3S(=O)(=O)N([C@H](C)CO)C[C@H]2C)c1,-4,nt,23*,nt,0,nt
C[C@@H]1CN([C@@H](C)CO)C(=O)c2cc(NS(=O)(=O)c3ccccc3)ccc2O[C@@H](C)CCCCO[C@@H]1CN(C)S(=O)(=O)c1ccccc1,1,nt,17*,nt,0,nt
COCC(=O)N(C)C[C@H]1Oc2ncc(-c3cccc(OC)c3)cc2C(=O)N([C@@H](C)CO)C[C@H]1C,0,nt,-1,nt,0,nt
CCCNC(=O)Nc1ccc2c(c1)C(=O)N(C)[C@H]1CC[C@@H](CC(=O)OC)O[C@@H]1CO2,-1,nt,1,nt,0,nt
